Bioassay records from PubChem BioAssay.
In the library only some 21% were active in any assay of this set; here they are far more common.
Shiga inhibitor: Shiga toxin inhibition; Vero cells, Shiga toxin protein synthesis inhibition reporter; inhibition, % at 38.7 µM; 9.2% of 290,000 active; in the data active = inhibition mostly above about 28%, no sharp cut-off; inactive = mostly below about 43%; also: 0% is about no effect
Pf growth 48h: inhibits P. falciparum growth in the first generation, 48 h; 5.9% of 310,000 active; P. falciparum luciferase growth in erythrocytes, 48 h; Potency, µM (doses to about 28.7 µM), inactives show at the top dose activity change, negative = inhibition, hits mostly inhibitors; also: potency is read from the fitted curve at half-maximal effect; % is scaled to controls: 0 for no effect and ±100 for the full control effect
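Here the parasites carry a stable luciferase gene and grow inside erythrocytes in Albumax-based RPMI medium with compound for one erythrocytic cycle. Activity is scored as loss of luminescent signal.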
Cycloheximide cs: counter-screen for Shiga toxin inhibitors: cycloheximide protein synthesis inhibition; cell reporter, cycloheximide protein synthesis inhibition counterscreen; max response, %; 12% of 300,000 active; AID 2314; in the data active = max response mostly above about 13%, no sharp cut-off; inactive = mostly below about 14%; also: read at 38.3 µM for the half of the compounds with a filed dose; 0% is about no effect
HCV inhibitor: inhibitors of hepatitis C virus infection | Potency, µM (doses to about 41.8 µM), for inactives: at the highest dose activity change, negative = inhibition, hits mostly inhibitors | 3.4% of 340,000 active | Huh7.5.1 HCVcc-Cre infection, luciferase reporter, 44 h; also: potency is read from the fitted curve at half-maximal effect; % is scaled to controls: 0 for no effect and ±100 for the full control effect
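Luciferase read-out (15 sec integration) after a 15 min room-temperature substrate step quantifies HCVcc-Cre infection. Cells, 1,000 per well, had compound added 4 h post-plating, then virus at ~0.5 moi, and were cultured 44 h.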
Pf growth 96h: inhibits malaria parasite growth, 96 h; 6.9% of 320,000 active; P. falciparum luciferase reporter growth, 96 h; AID 504834; Potency, µM (doses to about 28.7 µM), for the others: top-dose activity change, negative = inhibition, usual class: inhibitors; also: potency is read from the fitted curve at half-maximal effect; % is scaled to controls: 0 for no effect and ±100 for the full control effect
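Plates of compound plus infected erythrocytes (2% hematocrit, 0.05% parasitemia final) incubate 96 hours, 37 C, 5% CO2. Detection reagent added; reduced luminescence from the parasites' luciferase reporter flags inhibition.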
AMA1 RON2 block: inhibitors of Plasmodium falciparum AMA1-RON2 interaction; AlphaScreen AMA1-biotinylated RON2 peptide binding; Potency, µM (highest dose often 58.2 µM), for inactives: at the highest dose activity change, negative = inhibition, most hits filed as inhibitors; 0.2% of 360,000 active;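 also: potency is read from the fitted curve at half-maximal effect; 0% = vehicle wells and -100% = peptide control; nearly all actives have a fitted effect of over 45% in size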
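AMA1 (3D7) with his tag at 25 nM final met compounds first, then biotinylated RON2 peptide at 25 nM; detection used donor plus acceptor beads, 10 µg/mL apiece, read by AlphaScreen after 30 min at room temperature.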
* = called active by the depositor; u = inconclusive; x = no result given; + = active, no number; [ ] = dose if it differs, or a comment. Unless noted, calls follow the shape of the dose curve; as a rule, active = well fitted curve in the direction sought with a large enough effect; inconclusive = small, poorly fitted or top-dose-only effect, or another doubt; inactive = no such curve, though single readings can be large; an effect the other way counts as inactive or inconclusive.

SMILES | Shiga inhibitor | Pf growth 48h | Cycloheximide cs | HCV inhibitor | Pf growth 96h | AMA1 RON2 block
COc1ccc(CN2CCN(Cc3cc(=O)oc4cc(C)ccc34)CC2)c(OC)c1OC | -8 | u | 2 | u | 9.3µM* | -8%
CN(C)c1ccc(/C=N/NC(=O)CSc2ccccn2)cc1 | 56* | 31% | 40* | 13% | -1% | -13%
Cc1ccc(NC(=O)N(Cc2cccs2)Cc2cc3cc4c(cc3[nH]c2=O)OCO4)cc1 | -18 | u | 1 | -2% | u | x
CC1(C(=O)NS(=O)(=O)c2cccc(C#N)c2)CCN1C(=O)c1ccco1 (centres undefined) | x | x | x | x | x | 4%
O=C1C=C(NCc2ccccc2)CCC1 | 6 | -1% | -1 | 10% | 31% | 6%
COc1ccc(OCc2cc(/C=N\NC(=O)c3ccccc3)ccc2OC)cc1 | 72* | -27% | 33* | u | u | 7%
CN(C)c1ccc(C(CNC(=O)c2ccc(-c3ccccc3)cc2)N2CCOCC2)cc1 (centres undefined) | x | 13µM* | x | 8% | u | x
COC1CC(N)C2OC(c3ccccc3)OCC2O1 (centres undefined) | x | x | x | x | x | 0%
Cc1cnc2nc(-c3ccccc3)ccc2c1 | x | x | x | x | x | 1%
Cc1ccc(-c2nc(C(Cl)Cl)c3ccccc3n2)cc1 | 5 | u | 2 | 3.5µM* | u | -4%
O=C(COC(=O)C12CC3CC(CC(O)(C3)C1)C2)NCc1ccco1 | 15 | x | 3 | x | x | x
COc1cccc(NC(=O)C(=O)NCCCn2ccnc2)c1 | 57 | 58% | 34* | 14% | u | -5%
CSCC[C@H](NC(=O)[C@H](CC(C)C)NC(=O)CNC(=O)[C@H](Cc1ccccc1)N(C)C(=O)[C@H](Cc1ccccc1)NC(=O)[C@H](CC(=O)O)NC(=O)[C@@H](N)CC(=O)O)C(N)=O | -9 | x | -10 | x | x | x
COc1ccc(CSc2nnc(N)s2)cc1F | 86* | 38% | 43* | 7% | u | -8%
CC1Cc2cc(/C(O)=C3/C(=O)C(=O)N(Cc4ccco4)C3c3cccs3)ccc2O1 (centres undefined) | 87* | 41% | 46* | 22% | -15% | -6%
O=C(c1cn(-c2ccccc2)nc1-c1cccnc1)N1CCN(S(=O)(=O)c2ccc(Cl)cc2)CC1 | x | x | x | 12% | x | -7%
Cc1cc2cc(C(c3nnnn3Cc3ccccc3)N3CCc4ccccc43)c(=O)[nH]c2cc1C (centres undefined) | 24 | x | 12 | u | 5.2µM* | -12%
Cc1cc(NC(=O)c2ccc(-c3ccccc3[N+](=O)[O-])o2)no1 | x | x | x | u | x | -4%
CCOC(=O)c1c(C)[nH]c(C(=O)OCC(=O)NCCc2ccc(OCC)c(OCC)c2)c1C | x | 13µM* | x | u | u | -15%
Cc1ccc(C(c2nnnn2CCc2ccccc2)N2CCC(C)CC2)cc1 (centres undefined) | 21 | 7.4µM* | 15* | u | 1% | -15%
Cc1ccc(NC(=S)NNC(=O)Nc2ccccc2)cc1 | 109* | 120% | 54* | 5% | 62% | 42%
Cc1ccc(C=C(C#N)C(=O)c2ccccc2)cc1 | x | x | x | x | x | 17%
CCCC(=O)N/N=C1\CS(=O)(=O)N(C)c2ccsc21 | 27 | 30% | 4 | u | 17% | 2%
Cc1cccc(CSc2nc3ccccc3c(=O)n2C)c1 | x | u | x | 22µM* | u | 53%
O=C(CCl)N1CCN2C(=O)c3ccccc3C12c1ccc(Cl)cc1 (centres undefined) | -5 | -4% | -2 | -9% | u | -6%
SMILES | Shiga inhibitor | Pf growth 48h | Cycloheximide cs | HCV inhibitor | Pf growth 96h | AMA1 RON2 block
CCC(C)NCCOc1ccc(C(C)(C)c2ccccc2)cc1 (centres undefined) | -17 | u | -4 | 10µM* | -25% | -13%
COc1ccc(C(=O)N/N=C(\C)Cn2nc([N+](=O)[O-])cc2C)cc1 | 58* | 5% | 16 | 7% | -21% | 20%
Nn1c(SCc2ccccc2)nnc1-c1ccco1 | 2 | 37% | 9.3* | 3% | -13% | 11%
Cc1ccccc1CNC(=O)c1ccc2nc([C@@H]3O[C@H](CO)[C@H](O)[C@H](O)[C@H]3O)[nH]c2c1 | x | x | x | x | x | 10%
Cc1ccc(S(=O)(=O)N2CCCC2CNC(=O)C(=O)NC2CC2)cc1 (centres undefined) | x | -2% | x | 13% | u | -18%
CCOC(=O)c1ccc(NC(=O)c2ncn3c2C(=O)N[C@H](C)C3)cc1 | x | x | x | x | x | 50%
COc1ccc(Nc2nnc(Cc3ccccc3)c(=O)[nH]2)c(OC)c1 | -20 | u | -2 | -17% | 26% | -3%
